PubChem BioAssay AID624417 (National Center for Advancing Translational Sciences (NCATS), 2012)
Screen size: about 410,000 compounds; about 6,400 (1.6%) were called active. Not shown: some 20% with an inconclusive outcome. Calls follow the shape of the dose curve; as a rule, active = well fitted inhibition curve with a large enough effect; inconclusive = small, poorly fitted or top-dose-only effect; inactive = no such curve, though single readings can be large or run the other way. Many of the other results were omitted from the sample, so actives are more common in it than they were.

target: Glucagon-like peptide 1 receptor (Homo sapiens) (UniProt P43220); assay: qHTS of GLP-1 Receptor Inverse Agonists (Inhibition Mode); settings: HEK293 GLP-1R CRE-luciferase, luminescence, 24 h, GLP-1R form is constitutively active; series mostly up to 38.3 µM; activity change, negative = inhibition: at the top concentration; also: nearly all actives have a fitted effect of over 55% in size
Sequence (P43220 whole entry, looked up): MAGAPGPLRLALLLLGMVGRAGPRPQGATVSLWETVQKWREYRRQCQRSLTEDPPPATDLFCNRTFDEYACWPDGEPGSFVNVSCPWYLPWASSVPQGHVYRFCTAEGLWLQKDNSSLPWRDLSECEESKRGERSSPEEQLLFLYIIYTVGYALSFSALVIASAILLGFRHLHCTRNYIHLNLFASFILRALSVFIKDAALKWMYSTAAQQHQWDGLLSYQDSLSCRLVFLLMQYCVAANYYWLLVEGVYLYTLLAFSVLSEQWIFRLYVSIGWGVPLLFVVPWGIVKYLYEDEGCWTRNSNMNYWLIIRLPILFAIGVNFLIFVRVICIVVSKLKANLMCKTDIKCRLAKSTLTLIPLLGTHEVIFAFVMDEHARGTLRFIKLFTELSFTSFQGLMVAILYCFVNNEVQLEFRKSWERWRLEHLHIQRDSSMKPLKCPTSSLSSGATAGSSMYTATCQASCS
Summary of the method: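 Using stably transfected HEK293 (constitutively active GLP-1R, cAMP-luciferase reporter), compounds were incubated 24 hr and luciferase measured by luminescence.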
% is scaled to controls: 0 for no effect and ±100 for the full control effect; potency is read from the fitted curve at half-maximal effect.

Activity change, negative = inhibition, inactive:
CSc1ncnc2c1ncn2CCCNCc1ccco1 14.9%
CN1C[C@@H](CO)O[C@@H](n2cnc3c(N4CCN(CCO)CC4)ncnc32)C1 -6.73%
CCc1ccccc1NC(=S)Nc1cc(OC)c(NC(=O)C(C)C)cc1OC -3.86%
CCCC(=O)N1CCC1(C)C(=O)NS(=O)(=O)c1ccc(Cl)cc1 (configuration not stated) 4.5%
COCCNC(=O)c1cc2c(Br)ccc(Br)c2nc1N 3.82%
Cc1cccc(C)c1NC(=O)CNC(=O)c1ccc(N2CCOCC2)c([N+](=O)[O-])c1 13.7%
Cn1c(=O)c2cc(NC(=O)NCCc3cccs3)ccc2n1Cc1cccc(C(F)(F)F)c1 -22.3%
COc1ccc(CN2C(=O)C(CC(=O)NCCCCc3ccccc3)CC(C(=O)N3CCOCC3)=C2C)cc1 (configuration not stated) -15.1%
Cc1ccccc1CN1C(=O)c2ccccc2Sc2ccc(C(=O)NCCCN3CCOCC3)cc21 -26.5%
O=C(NC1(C(F)(F)F)NC(=O)N(C2CCCCC2)C1=O)c1ccco1 (configuration not stated) -24.1%
COc1ccc(NC(=O)N(C)C[C@H]2Oc3ncc(C#C[C@@H](C)O)cc3C(=O)N([C@H](C)CO)C[C@H]2C)cc1 19.3%
O=[N+]([O-])c1ccc(CN2CC(N3CCC(c4ccccc4)CC3)CS2(=O)=O)cc1 (configuration not stated) -15.4%
CCOC(=O)c1[nH]ncc1CN1CCCC(C(=O)c2ccc(OC)cc2C)C1 (configuration not stated) -2.62%
O=C(CN1C(=O)NC2(CCc3ccccc32)C1=O)NC1CCCCC1 (configuration not stated) -4.63%
CC1=C(C(=O)N(C)C)CC(CC(=O)NCCN2CCOCC2)C(=O)N1Cc1ccccc1 (configuration not stated) 15.2%
Cc1cc(Br)cn2c(Cc3ccsc3)c(-c3ccc(C#N)cc3)nc12 -7.25%
CN(C(=O)COC(=O)CNC(=O)C12CC3CC(CC(C3)C1)C2)c1ccccc1 21.8%
COc1ccc(N2CCC(N3CCN(C)C(CCO)C3)CC2)cc1 (configuration not stated) -9.84%
COc1cccc(-c2cc(NC(C)=O)c3ncc(-c4cccc(C(C)=O)c4)n3c2)c1 -16.5%
N#CC1(Nc2ccc3c4c(cccc24)CC3)CCCCC1 -13.8%
CC1(C(=O)NS(=O)(=O)c2cccc(OC(F)F)c2)CCN1C(=O)C1CC1 (configuration not stated) 26.9%
Cc1cc2c3ccccc3[nH]c(=O)n2n1 23.2%
O=C(NCc1ccc(F)cc1)c1cc(C2CCCCN2C(=O)c2ccccn2)on1 (configuration not stated) 11.6%
Cc1nccn1-c1ccc(NC(=O)[C@H]2O[C@@H](n3ccc(=O)[nH]c3=O)[C@H](O)[C@@H]2O)cc1 8.26%
COc1ccc(-n2nnnc2-c2nc3ccccc3s2)cc1 4.89%
CC1=NN(C(=O)c2ccccc2Br)C(O)(c2cccnc2)C1 (configuration not stated) -5.96%
O=C(NCc1ccccc1)C(c1ccc(F)cc1)N1CCN(C(=O)C2CCCO2)CC1 (configuration not stated) 14.2%
COc1cccc(CC(=O)Nc2ccc(-c3csc(C)n3)cc2)c1 -12.6%
CNC[C@H]1OCc2cnnn2CCCC(=O)N([C@H](C)CO)C[C@@H]1C 26.7%
CCOC(=O)[C@]12CCC=C1N(CCC1=CCCCC1)C(=O)[C@H](CC(=O)NCc1ccc(C)o1)C2 14%
CCCNC(=O)c1cc(C2CCCCN2S(=O)(=O)c2cn(C)cn2)on1 (configuration not stated) 14.7%
Cc1ccc(NC(=O)Cn2sc3ccccc3c2=O)cc1 -7.13%
COc1ccc(N2CCN(S(=O)(=O)c3cc(Br)cnc3N)CC2)cc1 11.4%
CCOc1ccc2[nH]c(=O)c(CN(CCCO)S(=O)(=O)c3ccc(F)cc3)cc2c1 -22.2%
COc1ccc(CC(=O)N/N=C/c2cc([N+](=O)[O-])cc(Br)c2O)cc1 -4.66%
CCc1ccc(N(CC(=O)NCc2cccnc2)S(=O)(=O)c2ccccc2)cc1 -16.9%
CCC1CCCCN1CCCNC(=O)C1CCC(Cn2c(=O)[nH]c3ccccc3c2=O)CC1 (configuration not stated) 0%
O=C(N=C1SC2CS(=O)(=O)CC2N1Cc1ccccc1)c1ccccc1 (configuration not stated) 0.0638%
O=C(Nc1ccc(N2CCOCC2)cc1)c1cccc2c(-c3ccc(F)c(F)c3)coc12 6.21%
CCn1c(SCC(=O)NC2CCCC2)nnc1-c1ccoc1C -16.5%
CCCNC(=O)c1cc2c(c(-c3cccc(-c4ccc(C#N)cc4)c3)n1)[C@@H](CCO)N(C(=O)CC)C2 -24.4%
O=c1cc(Cn2nnc(-c3ccc(Cl)cc3)n2)nc2sccn12 0%
O=C(CN1CCN(Cc2ccccc2)CC1)Nc1ccc(F)c(F)c1 -20.9%
COC(=O)Cc1ccc(OC2(C)CCN(Cc3ccc4c(c3)OCCO4)C2)cc1 (configuration not stated) 9.42%
COc1ccc(CN(CC(=O)NC2CCCC2)C(=O)CCC(=O)Nc2cc(C)on2)cc1 -8.66%
O=C(CSc1ccc(Cl)cc1)NC1CC1 2.92%
CC1(C)NC(=O)N(CC(=O)Nc2ccc(-c3ccccc3)cc2)C1=O 0.129%
N#Cc1ccc(C(C(=O)NCc2ccccc2)n2c(=O)c(-c3ccco3)nc3ccccc32)cc1 (configuration not stated) -11.9%
C[C@H]1CN([C@@H](C)CO)C(=O)c2cc(C3=CCCCC3)cnc2O[C@@H]1CN(C)C(=O)Cc1ccccc1 -17.6%
COc1cccc(NC(=O)C2(C)CCN2C(=O)CCC2CCCC2)c1 (configuration not stated) -23.3%
Oc1ccc(-c2nnc(Nc3ccccc3)c3ccccc23)cc1 2.85%
O=C(OCc1ccccc1)N1CCC2CC1c1cc(N3CCN(S(=O)(=O)c4cc(Cl)cc(Cl)c4)CC3)ccc12 (configuration not stated) -0.327%
COc1ccc(C(C)(NC(C)=O)c2nc(-c3ccc(S(C)(=O)=O)cc3)cs2)cc1 (configuration not stated) -9.28%
COc1ccc(C(C)C)cc1-c1ccc2nncn2c1 16.1%
Cc1cccc(C(=O)N2CCN(S(=O)(=O)N3CCCCC3)CC2)c1 -24.5%
CCOc1ccccc1/C=N/Nc1nc2ccccc2o1 4.76%
Cc1cccc(S(=O)(=O)N(C)C[C@@H]2OCc3cnnn3CCCC(=O)N([C@H](C)CO)C[C@@H]2C)c1 4.72%
CCCn1c(=N)c(C(=O)NCc2ccccc2)cc2c(=O)n3cccc(C)c3nc21 2.15%
CCC(=O)NC(=S)Nc1ccc(NC(=O)c2ccco2)c(Cl)c1 56.6%
COCCCNC(=O)c1cccc2c(-c3ccc(O)c(OC)c3)coc12 -6.91%
O=C1c2ccccc2C(=O)c2c1cccc2N1CCN(CCO)CC1 0%
CC(=O)Nc1c(-c2ccc(C)cc2)nc2ccc(Cl)cn12 28.1%
O=C(CSc1nnc2ccccn12)c1ccccc1 11.5%
O=C(Nc1ccc(F)cc1)C(CCc1ccccc1)N1CCN(CC(=O)N2CCCC2)CC1 (configuration not stated) 15.1%
O=C(NCc1ccccc1)C1c2ccccc2OCC(=O)N1CCCN1CCOCC1 (configuration not stated) 20.2%
Oc1ccccc1-c1nc2ccc(Cl)cn2c1Nc1ccc2c(c1)OCCO2 4.4%
O=C1C[C@@H]2c3c(cccc3CN1Cc1ccccc1)C[C@@H](O)[C@H]2O 26.3%
CC1CN(c2nc(Nc3ccccc3)nc(N)c2[N+](=O)[O-])CC(C)O1 (configuration not stated) 11.6%
C[C@@H]1CN([C@@H](C)CO)C(=O)CCCn2cc(nn2)CO[C@H]1CN(C)S(=O)(=O)c1ccc(-n2cccn2)cc1 16.2%
Cc1cccc(C(=O)OCC(=O)Nc2sccc2C(N)=O)c1C -14.6%
COc1ccc(CNC(=O)[C@H](Cc2c[nH]c3ccccc23)NC(C)=O)cc1OC 11%
Cc1ccc(-c2nc3c(Cl)cc(C(F)(F)F)cn3c2Cc2cccc(Cl)c2)cc1 8.32%
COc1ccc(NC(=O)CCCNC(=O)Cn2cnc3sc4c(c3c2=O)CCCC4)cc1OC -3.11%
O=C(/C=C/c1ccc(F)cc1)Nc1cccc(S(=O)(=O)Nc2cccc(C(F)(F)F)c2)c1 -16.8%
CC1=C(C(=O)N2CCOCC2)CC(CC(=O)NCCN2CCOCC2)C(=O)N1CCC1=CCCCC1 (configuration not stated) 3.72%
O=C(COC(=O)CSc1ccccc1)Nc1ccc(F)cc1F -0.781%
CCOC(=O)N1CCN(C(=O)c2nn(-c3ccc(C)cc3)c(=O)c3c2c2ccccc2n3C)CC1 -23.3%
CC1(C(=O)Nc2ccc3c(c2)OCCO3)CCN1C(=O)Cc1cc(F)ccc1F (configuration not stated) 18.6%

Potency, active:
CC1CCc2sc(C(=O)NCC(c3ccco3)N3CCCCC3)cc2C1 (configuration not stated) 8.91 µM
CCCCNC(=S)N/N=C1\CCCCc2ccccc21 11.2 µM
Cc1ccc(NC(=O)Cc2ccc(NC(=O)N3CCCCc4ccccc43)cc2)cc1 7.94 µM
O=C(CSc1ccccc1)Nc1cc(Cl)ccc1Oc1ccccc1 11.2 µM
Cc1ccc(CN2CCc3nc(N4CCN(C)CC4)ncc3C2)cc1 7.94 µM
Cc1ccccc1C(OCC(O)CN1CCCCC1CCO)c1ccccc1 (configuration not stated) 10 µM
CCC1=Nc2cc(C(=O)NCCN3CCCC3)ccc2Sc2ccc(C)cc21 3.55 µM
Clc1ccc(-c2cc(-c3ccccn3)on2)c(Cl)c1 5.62 µM
CCc1cccc(NC(=S)N(CCN(C)C)C2CCN(C(C)C)CC2)c1 5.01 µM
Cc1ccc(Oc2nc(-c3ccccn3)nc3ccccc23)cc1 5.01 µM
CCOC(=O)/C(=N\Nc1cc(Cl)ccc1Cl)N1CCN(C)CC1 10 µM
CN1c2ccc(C=O)c3c(C=O)ccc(c23)N(C)C1(C)C 12.6 µM
CC(C)Oc1c(Br)cc(Br)cc1/C=N/NC(N)=S 2.51 µM
Cc1cc(C(C)(C)C)oc1C(=O)N(CC(=O)NC1CCCC1)Cc1ccc(Cl)cc1 7.08 µM
O=C(NNC(=O)c1ccccc1O)c1ccccc1O 5.01 µM
CC1CCCCN1S(=O)(=O)c1ccc(S(=O)(=O)N(CC(=O)Nc2ccccc2)Cc2cccs2)cc1 (configuration not stated) 11.2 µM
Cc1cccc(N2CCN(C(=O)c3ccc4c(c3)CCN4S(=O)(=O)c3ccccc3)CC2)c1C 7.94 µM
Cc1ccccc1OCC(=O)Nc1ccc(N2CCN(C(=O)C(C)C)CC2)c(Cl)c1 3.98 µM
C=C(Br)Cn1c(CCCC)nc2ccccc21 2.82 µM
